Test results from PubChem BioAssay (NCI).
Where “and” joins values, the source holds several entries; their conditions need not be identical. Equal values may be shown once. About 83,000 compounds went through this panel and 20% of them were active in at least one assay; those are over-represented in the sample as a whole.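 48-hour exposure, single concentration, 96-well plates; percent growth endpoint where 0 means no net growth. Active: below 10.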 Unmarked numbers belong to inactive results. Calls of active or inactive are those of the source.

Tested on: HL-60(TB) leukemia
Assay: NCI-60 one-dose screen, 48 h (100 = growth as untreated, 0 = no growth, -100 = all killed)
Settings: 10 µM unless noted

| Compound | growth |
| --- | --- |
| Cn1cc(-c2csc(-c3cn(CCNC(=O)OC(C)(C)C)c4ccccc34)n2)c2cccnc21 | 45.9% |
| COc1ccc(-c2c3c(N)c4c(nc3nc3c2c(C)nn3-c2ccccc2)CCCCC4)cc1 | 49.3% |
| C/C=C(\C)C(C(=O)NC1CCCCC1)N(C(=O)C1CCc2cc(F)ccc2O1)c1ccc(Cl)cc1 (centres undefined) | 97.8% |
| O=C(Cc1ccccc1[N+](=O)[O-])c1ccc2c(c1)OCO2 | 99.7% |
| COC(=O)/C=C/c1cc(O)c2oc(-c3ccc(O)c(O)c3)c(C(=O)OC)c2c1 | 6.46% (active) |
| O=C(/C=C/C=C/c1ccc2c(c1)OCO2)N/N=C\c1ccc(O)cc1O | -0.489% (active) |
| CCN(CC)CCCNc1ccnc2cc3ccccc3cc12 | 83.7% |
| CCC1CCC(C)NC1 (centres undefined) | 99.4% |
| CC(=O)NC(Cc1ccccc1)C(=O)Oc1ccc2ccccc2c1 (centres undefined) | 110% and 83.4% |
| Nc1ccc(N=Nc2ccc(S(=O)(=O)O)cc2)cc1S(=O)(=O)O | 98.5% and 146% |
| CC(=O)c1cc2c(N)c(C(=O)Nc3cncc4ccccc34)sc2nc1C | 91.6% |
| NC1=NC(c2ccccc2)C2=C(N1)/C(=C/c1ccccc1)CCC2 (centres undefined) | 80.7% |
| CN(C)CCCC1(c2ccc(F)cc2)OCc2cc(-c3cncc4ccccc34)ccc21 (centres undefined) | 10.7% |
| COC(=O)Nc1nc2ccc(C(=O)c3ccccc3N(C)C3COC3)cc2[nH]1 | 15.6% |
| CNc1cc(-c2cccc(OC(F)(F)F)c2)nc2ccc(N3CCCC3)cc12 | -43% (active) and -44.1% (active) and 1.92% (active) |
| COc1ccccc1NC(=O)N=Nc1c(O)[nH]c2ccccc12 | 93.8% |
| Oc1c(C(c2ccc(F)cc2)N2CCCCC2)ccc2cncnc12 (centres undefined) | -29.3% (active) |
| S=C(S)N1CCCC1 | 114% and 110% |
| OCCNCCCOc1ccc2ncnc(Nc3ccc(Oc4cccc(C(F)(F)F)c4)c(Cl)c3)c2c1 | -31.3% (active) |
| O=C(OCC1CC2(Cl)C(Cl)=C(Cl)C1(Cl)C2(Cl)Cl)C1C(C(=O)OCC2CC3(Cl)C(Cl)=C(Cl)C2(Cl)C3(Cl)Cl)C2(Cl)C(Cl)=C(Cl)C1(Cl)C2(Cl)Cl (centres undefined) | 89.3% |

| Compound | growth |
| --- | --- |
| CN1CCN(CCOc2ccc(-c3cnc4c(-c5ccccc5F)cnn4c3)cc2)CC1 | -30.2% (active) |
| COc1ccc(Cn2cc3c(c2-c2ccccc2)CCc2cncnc2-3)cc1 | 15.2% |
| Cc1ccc(NC(=O)Cn2cc(CN3CCN(c4ccnc5cc(Cl)ccc45)CC3)nn2)cc1 | 87% |
| N#Cc1nn(-c2cc(=O)[nH]c3ccc(Cl)cc23)c(N)c1C#N | 0.972% (active) |
| COc1ccc2c(c1)[n+]([O-])c(C#N)c(NC(=O)c1ccco1)[n+]2[O-] | 108% |
| O=C(C[n+]1ccccc1)c1ccc2ccccc2c1 | 101% |
| COc1cc(C(=O)N/N=C/c2cccc([N+](=O)[O-])c2)cc(OC)c1OC | 41.3% |
| CN1CCc2c(Sc3ccc(C(=O)NO)cc3)c3ccccc3n2C1 | 60.3% |
| CN(C)c1ccc(Cc2ccc(N(C)C)cc2Cl)c(Cl)c1 | 5.92% (active) |
| Cn1c(N)c(N=O)c(=O)n(C)c1=O | 105% and 89.8% |
| COc1c(N)c2c(c([N+](=O)[O-])c1OC)C(=O)OC2 | 95.3% |
| CC1=C(C)C[C@]2(C(=O)O[C@H]3CCCC[C@@H]32)[S@](=O)C1 | 98.1% |
| COc1cc(-c2cc3ncccc3c3nc(N)c4cccnc4c23)cc(OC)c1OC | 6.71% (active) |
| CC(C)C1C2=C(NCCN1C(=O)Cc1ccccc1)C(C)(C)N(Cc1ccccc1)C2=O (centres undefined) | 100% |
| O=S(=O)(Nc1ccc(NS(=O)(=O)c2ccccc2)c(Cl)c1)c1ccccc1 | 78.4% |
| Cc1nc2ncccc2nc1Nc1ccc(S(=O)(=O)Nc2cncs2)cc1 | 109% |
| COC(=O)CC[C@H](C)[C@H]1CC[C@H]2[C@@H]3CC[C@@H]4CC5(CC[C@]4(C)[C@H]3CC(=O)[C@]12C)Nc1ccccc1NC5=NC(C)(C)C (some centres undefined) | 43.6% |
| C=CCn1c(SCC(=O)NCc2cc(C)c(O)c(C)c2)nc2ccc(Cl)cc2c1=O | 94.4% |
| S=c1[nH]cccc1-c1nnc2n1Nc1nc3ccc(Cl)cc3cc1CS2 | 104% |
